This is a sample that favours compounds with a hit; in the whole collection about 2% have one here.
mut p53 react: mutant p53 pathway re-activators, primary screen, cell-based, SW480, luciferase, single point, HTS | AID 624151, 2012 | SW480 PUMA-promoter luciferase, p53 mutant reactivation | activation, % at 9.98 µM | 1.5% of 28,000 active; in the data active = activation above about 52%; inconclusive = no clear call, values can overlap the other calls
STK33 kin inh: STK33 kinase inhibitors, primary screen, biochemical, luminescence, ADP-Glo, MBP substrate; inhibition, % at 12.5 µM; 0.44% of 27,000 active; in the data active = inhibition above about 20%; inconclusive = no clear call, values can overlap the other calls
Target sequence (Q9BYT3 whole entry, looked up): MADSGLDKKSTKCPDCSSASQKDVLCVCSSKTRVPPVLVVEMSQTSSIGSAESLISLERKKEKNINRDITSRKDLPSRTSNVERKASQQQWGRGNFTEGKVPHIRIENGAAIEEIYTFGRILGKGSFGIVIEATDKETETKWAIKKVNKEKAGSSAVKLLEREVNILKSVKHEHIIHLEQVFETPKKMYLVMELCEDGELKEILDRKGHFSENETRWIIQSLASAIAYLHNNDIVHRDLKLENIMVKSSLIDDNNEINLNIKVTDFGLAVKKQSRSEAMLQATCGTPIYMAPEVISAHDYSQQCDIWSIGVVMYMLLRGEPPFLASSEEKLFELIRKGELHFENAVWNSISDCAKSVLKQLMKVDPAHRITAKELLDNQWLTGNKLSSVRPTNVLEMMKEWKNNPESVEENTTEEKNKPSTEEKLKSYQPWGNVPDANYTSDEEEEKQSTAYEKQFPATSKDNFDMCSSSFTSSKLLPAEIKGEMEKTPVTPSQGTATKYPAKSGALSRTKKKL
ID4 binder: binders of human ID4 protein, primary screen, biochemical, small molecule microarray, single point; 1.2% of 31,000 active; Flag-ID4 binding, fluorescence F/B; AID 624137, 2012; calls only; call rule not given here;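 note: a binder raises fluorescence above local background on the spot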
Active calls of the source: *; i = inactive; ? = inconclusive; . = no result shown; + = active, no number.

SMILES	mut p53 react	STK33 kin inh	ID4 binder
Cc1ccccc1NC(=O)CSc1nnc(-c2cccc(Cl)c2)n1C	9	-2	i
COc1ccc(-c2cc(=O)c3c(O)cc(O)cc3o2)cc1O	.	46*	.
COc1ccc(-c2ccc3c(c2)O[C@@H](CN(C)C(=O)Nc2ccccc2F)[C@@H](C)CN([C@H](C)CO)S3(=O)=O)cc1	-18	.	.
Cn1c(SCC(=O)c2cc(C(C)(C)C)c(O)c(C(C)(C)C)c2)nnc1-c1ccncc1	-5	3	i
Cc1ccc(-c2nnc3c4ccccc4c(C)nn23)cc1S(=O)(=O)N(C)CCO	56*	1	i
Cc1ccc(-c2cc(C(=O)NCc3cccnc3)no2)cc1	91*	-1	i
CC(=O)N1CCN(C(=S)c2ccc(-c3ccc(C)cc3)o2)CC1	55*	.	i
CC1(C)Cc2c(c(N3CCOCC3)nc3sc4c(SCc5nc6ccccc6[nH]5)ncnc4c23)CO1	14	0	i
C=CCOC(=O)[C@H]1[C@@H]2C(=O)O[C@@H](c3ccccc3)[C@@H](c3ccccc3)N2[C@@H](c2ccc(OCCOC(=O)[C@@H]3C[C@@H]4C(=O)NCC(=O)N4[C@@H]3c3ccc(O)cc3)cc2)[C@]12C(=O)Nc1ccccc12	.	15	i
COc1cc2c(cc1OC)CN(C(=O)[C@H]1[C@@H]3C(=O)O[C@@H](c4ccccc4)[C@@H](c4ccccc4)N3[C@@H](c3ccc(OCCO)cc3)[C@]13C(=O)Nc1ccc(C#CC4=CCCCC4)cc13)CC2	.	22*	i
COC(=O)Cc1c(C)c2c(OCC(N)=O)cc(C)cc2oc1=O	-6	4	i
C[C@@H]1CN([C@@H](C)CO)C(=O)c2cccc(NC(=O)Nc3ccc4c(c3)OCO4)c2O[C@H]1CN(C)C	74*	.	i
COc1c(O)c2c(=O)cc3c4c5c(cc(=O)c6c(O)c(OC)c(CC(C)O)c(c(c1CC(C)O)c24)c65)OCO3 (stereo unspecified)	.	.	i
O=C(O)c1ccc(CNC(=O)c2cccnc2C(=O)O)cc1	-14	-2	i
CC(NS(=O)(=O)c1ccc(Cl)cc1)C(=O)Nc1cccc(Br)c1 (stereo unspecified)	7	-2	i
CCCCN(C)S(=O)(=O)c1cc(-c2nnc3c4ccccc4c(C)nn23)ccc1OC	9	-6	i
COc1cc(C2OCC3C(c4cc(OC)c(OC)c(OC)c4)OCC23)cc(OC)c1OC (stereo unspecified)	-7	-2	i
Cc1[nH]c2ccccc2c1C(=O)CSc1nnc(N)s1	1	-4	i
O=C(COc1ccc(Br)cc1)Nc1cccc(-c2nc3ccccc3o2)c1	74*	0	i
Cn1c(=O)c2c(nc(NCCO)n2CCc2ccccc2)n(C)c1=O	7	0	i
COc1cc(O)c2c(=O)cc(-c3ccccc3)oc2c1OC	.	23*	i
COc1cc(OC)cc(-c2nnc(SCC(=O)Nc3ccccc3)o2)c1	102*	0	i
OC(COc1ccc(Cl)cc1)CSc1ccccn1 (stereo unspecified)	78*	4	i
O=S(=O)(NC1CCN(Cc2ccc(OCCO)cc2)CC1)c1cccc2cccnc12	.	.	i
COc1ccc([Si](C)(C)[C@@H]2[C@@H](CCO)O[C@]3(C(=O)N(Cc4ccc(N5CCOC5=O)cc4)c4ccccc43)[C@H]2C)cc1	.	20*	.
SMILES	mut p53 react	STK33 kin inh	ID4 binder
CCCCCC1C(=O)O/C(=C\C(=O)O)C1=O (stereo unspecified)	1	-5	.
O=C(CCN1C(=O)c2ccc([N+](=O)[O-])cc2C1=O)Nc1cccc(I)c1	1	-5	i
Cn1nnnc1SCC(=O)Nc1cc(Cl)cc(Cl)c1	11	-1	i
Cc1cc(C)nc(Nc2n[nH]c(COc3ccccc3)n2)n1	?	1	i
Cc1ccc(Cl)cc1NC(=O)C(C)NS(=O)(=O)c1ccc(Br)cc1 (stereo unspecified)	1	-1	i
Cc1cc(C)c(NC(=O)CSc2nnc(-c3ccc(Br)cc3)o2)c(C)c1	1	2	i
O=C1O[C@@H](c2ccccc2)[C@@H](c2ccccc2)N2[C@@H](c3ccccc3OCCO)[C@]3(C(=O)Nc4ccc(C#CCCO)cc43)[C@@H](C(=O)N3CCCCCCC3)[C@H]12	.	22*	.
C=CCNc1sc(C)nc1C(N)=O	.	1	.
COC(=O)C(CC#Cc1ccc2c(c1)[C@]1(C(=O)N2)[C@H](c2ccccc2OCCO)N2[C@H](c3ccccc3)[C@H](c3ccccc3)OC(=O)[C@H]2[C@@H]1C(=O)O)C(=O)OC	.	1	i
Cc1cc(OCC(=O)Nc2cccc(NC(=O)c3cccc(Cl)c3)c2)ccc1Cl	?	0	i
CCN(CC)S(=O)(=O)c1ccc(OC)c(NC(=O)c2cc3ccccc3oc2=O)c1	3	5	i
CCC(=O)Nc1nonc1-c1nc2ccccc2n1Cc1cc(OC)ccc1C	-27	6	i
CCn1c(NCc2ccccc2O)nc2ccccc21	62*	-5	i
Cc1cccc(NC(c2ccccc2[N+](=O)[O-])c2ccc3ccc(C)nc3c2O)n1 (stereo unspecified)	-45	-1	i
NCCCCCNC(=O)[C@H]1C[C@H]2C(=O)NCC(=O)N2[C@H]1c1cccc(OCCO)c1	.	.	i
Cc1cc(C(F)(F)F)c(C#N)c(SCC(=O)Nc2ccc(Cl)cc2)n1	124*	1	i
COC(=O)Cc1c(/C(Cl)=C/C(=O)O)oc2cc(C)cc(O)c2c1=O	7	-5	.
C[C@@H]1CCCCO[C@@H](CN(C)S(=O)(=O)c2cccs2)[C@@H](C)CN([C@H](C)CO)C(=O)c2cc(NS(C)(=O)=O)ccc2O1	6	-1	i
Cc1ccc(-c2noc(CCC(=O)Nc3ccccc3[N+](=O)[O-])n2)cc1	17	4	i
COc1ccc(NC(=O)NCc2ccc(C(=O)O)cc2)c(OC)c1	-7	-1	+
NCCNS(=O)(=O)c1cccc2cnccc12	.	44*	.
COCCNC(=O)COc1ccc(OCCNC[C@@H](O)COc2ccccc2)cc1	-13	.	i
C[C@H](CO)N1C[C@H](C)[C@H](CN(C)Cc2ccccc2)Oc2cc(/C=C/c3ccccc3)ccc2S1(=O)=O	-10	.	i
COc1cc(/C=C/c2ccc(OC)cc2OC)cc(OC)c1	121*	.	i
COc1ccccc1OCC(=O)Nc1cc(-c2nc3ccccc3[nH]2)ccc1C	15	3	+
SMILES	mut p53 react	STK33 kin inh	ID4 binder
CCOC(=O)c1ccc(NC(=O)C2CC(C)=C(C)CC2C(=O)O)cc1 (stereo unspecified)	-10	-4	i
Cc1cc(C)nc(SCC(O)COc2ccccc2)n1 (stereo unspecified)	?	2	i
Cc1cc(C)cc(NC(=O)CSC2CC(=O)N(c3ccc(F)cc3)C2=O)c1 (stereo unspecified)	-9	1	i
COc1cc(C(=O)Nc2ccc(Oc3ncnc4sc(C)c(C)c34)cc2)cc(OC)c1OC	17	0	i
C[C@H]1CN([C@@H](C)CO)C(=O)c2cccc(N(C)C)c2O[C@@H]1CN(C)S(=O)(=O)c1ccc(Cl)cc1	-4	.	+
O=C(CCSc1ccc([N+](=O)[O-])cc1)Nc1cccc2cccnc12	12	-2	i
CCOC(=O)CSc1nc2c(c(=O)n1-c1ccccc1OC)C1(CCCC1)Cc1ccccc1-2	-13	1	i
COC(=O)[C@@]1(Cc2ccccc2CN=[N+]=[N-])N=C(c2ccc(OCCCO)cc2)O[C@H]1c1ccccc1CN=[N+]=[N-]	.	15	i
Cc1ccccc1-c1ccc2c(c1)O[C@H](CN(C)C)[C@H](C)CN([C@H](C)CO)S2(=O)=O	3	.	i
Cc1cc(C)cc(NC(=O)CSc2nc3ccccc3s2)c1	47	0	i
COc1ccc(NC(=O)C23CC4CC(C2)CC(C(=O)Nc2ccc(OC)cc2OC)(C4)C3)c(OC)c1	-4	-2	i
CN(C)CCCCCCNC(=O)[C@@H]1C[C@@H]2C(=O)N3CCC[C@H]3C(=O)N2[C@@H]1c1ccc(O)cc1	.	2	+
Cc1cc(C)cc(OCC(=O)Nc2cccc(-c3nc4ccccc4o3)c2)c1	9	5	i
C[C@@H]1CN([C@@H](C)CO)C(=O)c2cc(NS(C)(=O)=O)ccc2O[C@@H](C)CCCCO[C@H]1CN(C)S(=O)(=O)c1cccs1	0	.	+
CN(CC(=O)Nc1ccc(F)c(Cl)c1)S(=O)(=O)c1ccc2ccccc2c1	3	-2	i
CC(C)(O)[C@@H]1Cc2cc3ccc(=O)oc3cc2O1	54*	1	i
O=C(/C=C/c1ccccc1)OC[C@H]1O[C@@H](O[C@@H]2CC(C(=O)O)=C[C@@H](O)[C@H]2O)[C@H](O)[C@@H](O)[C@@H]1O	.	0	.

Screening results deposited in PubChem BioAssay by Broad Institute.
